Source: PubChem
Compounds with a hit are over-represented: about 19% of the library has one in this group of screens.
ELG1 DNA repair = qHTS screen for small molecules that inhibit ELG1-dependent DNA repair in human embryonic kidney (HEK293T) cells expressing luciferase-tagged ELG1; HEK293T ELG1-luciferase reporter, luminescence, 16 h; DNA damage induced by 5-fluorouridine; Potency, µM (top dose mostly 46.1 µM), without a hit: at the highest dose activity change, negative = inhibition, actives largely listed as inhibitors; 2.3% of 330,000 active; AID 504467, 2011; further: potency means the concentration at half of the fitted maximal effect; nearly all actives have a fitted effect of over 55% in size
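In this reporter screen, reduction of luminescence relative to DMSO vehicle indicated activity. Compounds and 5-fluorouridine were added together to 2,000 cells per well, incubated for 16 hr at 37 °C, then developed with ONE-Glo.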
HT1080 IDH1KD tx = qHTS for induction of synthetic lethality in tumor cells producing 2HG: qHTS for the HT-1080-IDH1KD cell line | HT-1080 IDH1 knockdown viability, ATP luminescence, 48 h | Potency, µM (titrated, usually from 46.1 µM), inactives show top-dose activity, negative = toxicity, actives largely listed as cytotoxic | AID 686971, 2013 | 2% of 360,000 active;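 further: potency means the concentration at half of the fitted maximal effect; 0% = DMSO wells and -100% = cell-free medium wells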
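HT-1080-IDH1KD cells (IDH1 knocked down), 750/well in RPMI with 5% FBS, treated with compound 48 h at 37 degrees C. Viability by CellTiter-Glo luminescence, normalised to DMSO and no-cell wells; concentration-response curves classed.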
IL1B secr inh = qHTS for Inhibitors of Inflammasome Signaling: IL-1-beta AlphaLISA Primary Screen | THP-1 LPS/ATP IL-1B secretion, AlphaLISA, 16 h; hits give low values | activity change, % at 57.5 µM | 4.7% of 360,000 active; in the data active means activity change below about -50%; inconclusive means mostly about -30% to -49%
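Secreted IL-1B measured by AlphaLISA bead assay after 16 h compound exposure of THP-1 cells; compounds (final up to 57.5 uM) added 1 h before LPS (250 ng/mL) and ATP (1.25 mM) stimulation; lower signal means less secretion.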
DT40 TDP1 no CPT = qHTS for Inhibitors of human tyrosyl-DNA phosphodiesterase 1 (TDP1): qHTS in cells in absence of CPT; DT40 Tdp1-/- hTDP1 cells, no CPT, ATP luminescence, 48 h; Potency, µM (highest dose often 46.2 µM), for the others: at the highest dose activity change, negative = growth inhibition, usual class: inhibitors; 15% of 420,000 active; further: potency means the concentration at half of the fitted maximal effect; nearly all actives have a fitted effect of over 55% in size
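No-CPT arm: Tdp1-/-;hTDP1 DT40 cells (400/well) plus compounds, incubated ≥48 hr at 37 °C. Readout CellTiter-Glo luminescence.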
HT1080-NT tox = qHTS for induction of synthetic lethality in tumor cells producing 2HG: qHTS for the HT-1080-NT fibrosarcoma cell line. HT-1080-NT fibrosarcoma viability, CellTiter-Glo ATP luminescence, 48 h. AID 686970, 2013. Potency, µM (series often up to 46.1 µM), without a hit: top-dose activity, negative = less viability, most hits filed as cytotoxic. 1.6% of 360,000 active;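 further: NT is the 2HG producing partner of a matched IDH1 knockdown line; potency means the concentration at half of the fitted maximal effect; 0% = DMSO-treated cells and -100% = media-only wells without cells; nearly all actives have a fitted effect of over 55% in size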
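Read-out is CellTiter-Glo luminescence after 10 minutes at room temperature, following 48 hours' compound treatment of HT-1080-NT cells (750 cells/well, RPMI, 5% FBS, 37 degrees C).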
DT40 TDP1 CPT = qHTS for Inhibitors of human tyrosyl-DNA phosphodiesterase 1 (TDP1): qHTS in cells in presence of CPT | chicken DT40 Tdp1-/-;hTDP1 cells + 20 nM CPT, ATP luminescence, 48 h | 12% of 420,000 active | Potency, µM (series often up to 46.2 µM), without a hit: top-dose activity change, negative = growth inhibition, usual class: inhibitors; further: potency means the concentration at half of the fitted maximal effect; nearly all actives have a fitted effect of over 55% in size
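Chicken DT40 Tdp1-/- cells complemented with human TDP1, 400 cells/well, exposed to compounds plus 20 nM camptothecin for at least 48 h at 37 C; viability read as ATP content by CellTiter-Glo luminescence.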
* = called active by the depositor; ? = inconclusive; . = not tested or not shown. Unless noted, the call rests on the fitted dose curve; in most records, active means well fitted curve in the direction sought with a large enough effect; inconclusive means small, poorly fitted or top-dose-only effect, or another doubt; inactive means no such curve, though single readings can be large; an effect the other way counts as inactive or inconclusive. Unless noted, on the % scale 0 is the no-effect control and ±100 the full control effect.

SMILES | ELG1 DNA repair | HT1080 IDH1KD tx | IL1B secr inh | DT40 TDP1 no CPT | HT1080-NT tox | DT40 TDP1 CPT
O=C1NCN(c2ccccc2)C12CCN(C(c1cccc3ccccc13)c1nnnn1C1CCCC1)CC2 (configuration not stated) | . | ? | -62.0* | 16.4µM* | ? | ?
CC1(CCl)CN1S(=O)(=O)c1ccccc1 (configuration not stated) | ? | ? | -27.8 | ? | -19.5% | 18.4µM*
CCOC(=O)C1(CCOc2ccccc2)CCN(C(C)CSC)CC1 (configuration not stated) | -14.9% | -3.9% | 12.1 | ? | -14.9% | ?
Cc1c(NP(=O)(C(C)(C)C)C(C)(C)C)c(=O)n(-c2ccccc2)n1C | -2.2% | 14.4% | -2.4 | -2.6% | 4.6% | 1.6%
CCC(c1nnnn1-c1ccc(OC)cc1)N1CCC2(CC1)C(=O)NCN2c1ccccc1 (configuration not stated) | . | -12.3% | -24.0 | 10.3µM* | -14.5% | ?
Cc1cccc(C)c1-n1nnnc1C(CCc1ccccc1)N1CCC2(CC1)C(=O)NCN2c1ccccc1 (configuration not stated) | . | 2.1% | 6.4 | ? | 1.3% | ?
c1cc2c(cc1N1CCOCC1)CNCc1cnnn1-2 | . | 17.6% | 0.8 | -0.2% | 19.4% | -0.5%
COc1ccc(CCNC(=O)c2ccc3c(c2)CCN3S(=O)(=O)c2ccc(C)cc2)cc1OC | . | . | . | 13µM* | . | 20.6µM*
COc1ccc(-[n+]2c(-c3ccccc3)cc(-c3ccc(C)cc3)cc2-c2ccccc2)cc1 | 3.66µM* | 2.59µM* | -93.7* | 1.16µM* | 4.61µM* | 2.59µM*
CC[N+](C)(CC)CCCOC(=O)C(O)(c1ccccc1)C1CCCCC1 (configuration not stated) | 8.1% | 0.1% | -14.0 | 4.4% | 6.6% | 1.4%
Cc1cc(C)cc(C(=O)OC2C[C@H]3CC[C@@H](C2)N3C)c1 (some centres not stated) | . | . | . | 18.8µM* | . | 23.7µM*
COc1ccc(CNC(=O)CCC(=O)N2C[C@H]3C[C@H](C2)c2cccc(=O)n2C3)cc1 | 1.2% | 8.2% | 0.3 | 2.7% | 4.1% | 3.1%
COc1ccc(Cl)cc1C(=O)C1CCCN(Cc2cnc(C)s2)C1 (configuration not stated) | 18.2% | -10.7% | -1.6 | ? | -4.0% | -26.0%
CC(C)(C)OC(=O)N1CCC(c2c(C(=O)N3CCN(Cc4ccccc4)CC3)cnn2-c2ccc(Cl)cc2)CC1 | . | . | . | 20.6µM* | . | 25.9µM*
COC(=O)C1(F)C(=O)NC(=O)NC1O (configuration not stated) | . | -2.6% | . | -20.5% | -3.2% | 13.9%
CNC(=S)N1CCN(CCN=Cc2c(O)n(-c3ccc(C)cc3)c(=S)[nH]c2=O)CC1 | 1.8% | 26.9% | -13.7 | -6.6% | -3.9% | 3.5%
CCOC(=O)C1(CCOc2ccccc2)CCN(Cc2cnc(SC)nc2)CC1 | 10.9% | -19.3% | ? | 18.4µM* | -0.2% | ?
CCCCn1c(=O)c(C(=O)NCc2ccco2)c(O)c2ccccc21 | ? | 19.4% | 74.6 | ? | 0.2% | ?
CN1/C(=C\C=C2C(=O)NC(=O)NC2=O)C(C)(C)c2ccccc21 | ? | ? | -7.7 | -28.4% | ? | ?
